“And” between values parts separate entries of the source, which are not always exact repeats. Equal entries are not always repeated. Inconclusive results are not listed. The source made the active and inactive calls. Unless noted, calls come from the whole dose curve.
Assay: Cell Viability - HepG2 (AID 433);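 note: potency is the fitted concentration of half-maximal effect; potency for ATP loss meaning cytotoxicity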
Settings: qHTS
Summary of the method: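 Cytotoxicity read as ATP loss (CellTiter-Glo luminescence) after 40 hr compound exposure of HepG2, 1500 cells/well, 37 °C. AC50 by Hill equation; 0% set by DMSO, 100% inhibition by 100 uM tamoxifen.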

SMILES | Potency
CCCCCCCCCCCCOS(=O)(=O)O | > 92 µM (inactive)
Nc1ccc(S(=O)(=O)Nc2nccs2)cc1 | > 92 µM (inactive)
CCCCOC(=O)c1ccc(O)cc1 | > 92 µM (inactive)
[Cl][In]([Cl])[Cl] | > 92 µM (inactive)
O=C1c2c(O)cccc2Cc2cccc(O)c21 | > 92 µM (inactive)
NC(=O)c1ncn([C@@H]2O[C@H](CO)[C@@H](O)[C@H]2O)n1 | > 92 µM (inactive)
CC12CCC(CC1)C(C)(C)O2 | > 92 µM (inactive)
Oc1cccc(O)c1 | > 92 µM (inactive)
COC(=O)C1=C(C)NC(C)=C(C(=O)OC)C1c1ccccc1[N+](=O)[O-] | > 92 µM (inactive)
O=C1O[C@H]([C@@H](O)CO)C(O)=C1O | > 92 µM (inactive)
C[C@]12C[C@H](O)[C@H]3[C@@H](CCC4=CC(=O)CC[C@@]43C)[C@@H]1CC[C@@H]2C(=O)CO | > 92 µM (inactive)
NCCNCCNCCN | > 92 µM (inactive)
Cc1c(O)cccc1C(=O)N[C@@H](CSc1ccccc1)[C@H](O)CN1C[C@H]2CCCC[C@H]2C[C@H]1C(=O)NC(C)(C)C | 24.6 µM (active)
Cc1cc2nc3c(=O)[nH]c(=O)nc-3n(C[C@H](O)[C@H](O)[C@H](O)CO)c2cc1C | > 92 µM (inactive)
CC1(C)[C@@H]2CC[C@@]1(C)C(=O)C2 | > 92 µM (inactive)
Cc1cc(CC(=O)O)n(C)c1C(=O)c1ccc(Cl)cc1 | > 92 µM (inactive)
NCCNCCNCCNCCN | > 92 µM (inactive)
COc1ccccc1O | > 92 µM (inactive)

Assay: Cell Viability - MRC5 (AID 434);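 note: potency is the fitted concentration of half-maximal effect; cells exposed to compound for 40 hours at 37 °C; potency reflects cytotoxicity seen as loss of intracellular ATP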
Settings: MRC5 lung fibroblast viability, qHTS
Summary of the method: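 Decrease in intracellular ATP, quantified by luciferase light output, reflects compound toxicity toward MRC5 cells exposed for 40 hr in complete culture medium. Concentration-response curves, scaled between DMSO and 100 uM tamoxifen, gave AC50 values.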

SMILES | Potency
CCCCCCCCCCCCOS(=O)(=O)O | > 92 µM (inactive)
Nc1ccc(S(=O)(=O)Nc2nccs2)cc1 | > 92 µM (inactive)
CCCCOC(=O)c1ccc(O)cc1 | > 92 µM (inactive)
[Cl][In]([Cl])[Cl] | > 92 µM (inactive)
O=C1c2c(O)cccc2Cc2cccc(O)c21 | > 92 µM (inactive)
NC(=O)c1ncn([C@@H]2O[C@H](CO)[C@@H](O)[C@H]2O)n1 | > 92 µM (inactive)
CC12CCC(CC1)C(C)(C)O2 | > 92 µM (inactive)
Oc1cccc(O)c1 | > 92 µM (inactive)
O=C1O[C@H]([C@@H](O)CO)C(O)=C1O | > 92 µM (inactive)
C[C@]12C[C@H](O)[C@H]3[C@@H](CCC4=CC(=O)CC[C@@]43C)[C@@H]1CC[C@@H]2C(=O)CO | > 92 µM (inactive)
NCCNCCNCCN | > 92 µM (inactive)
Cc1c(O)cccc1C(=O)N[C@@H](CSc1ccccc1)[C@H](O)CN1C[C@H]2CCCC[C@H]2C[C@H]1C(=O)NC(C)(C)C | 31.7 µM (active)
Cc1cc2nc3c(=O)[nH]c(=O)nc-3n(C[C@H](O)[C@H](O)[C@H](O)CO)c2cc1C | > 92 µM (inactive)
NC(=O)N/N=C/c1ccc([N+](=O)[O-])o1 | > 92 µM (inactive)
CC1(C)[C@@H]2CC[C@@]1(C)C(=O)C2 | > 92 µM (inactive)
Cc1cc(CC(=O)O)n(C)c1C(=O)c1ccc(Cl)cc1 | > 92 µM (inactive)
NCCNCCNCCNCCN | > 92 µM (inactive)
COc1ccccc1O | > 92 µM (inactive)

Assay: Cell Viability - SK-N-SH (AID 435); note: potency is the fitted concentration of half-maximal effect
Settings: SK-N-SH neuroblastoma cell viability qHTS
Summary of the method: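 qHTS cytotoxicity: CellTiter-Glo ATP luminescence after 40 h compound exposure of human neuroblastoma SK-N-SH cells at 37 °C. AC50 derived by Hill-equation fitting, with DMSO as basal and 100 uM tamoxifen as full inhibition.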

SMILES | Potency
CCCCCCCCCCCCOS(=O)(=O)O | > 92 µM (inactive)
Nc1ccc(S(=O)(=O)Nc2nccs2)cc1 | > 92 µM (inactive)
CCCCOC(=O)c1ccc(O)cc1 | > 92 µM (inactive)
[Cl][In]([Cl])[Cl] | > 92 µM (inactive)
O=C1c2c(O)cccc2Cc2cccc(O)c21 | > 92 µM (inactive)
NC(=O)c1ncn([C@@H]2O[C@H](CO)[C@@H](O)[C@H]2O)n1 | > 92 µM (inactive)
CC12CCC(CC1)C(C)(C)O2 | > 92 µM (inactive)
O=C1O[C@H]([C@@H](O)CO)C(O)=C1O | > 92 µM (inactive)
C[C@]12C[C@H](O)[C@H]3[C@@H](CCC4=CC(=O)CC[C@@]43C)[C@@H]1CC[C@@H]2C(=O)CO | > 92 µM (inactive)
NCCNCCNCCN | > 92 µM (inactive)
Cc1c(O)cccc1C(=O)N[C@@H](CSc1ccccc1)[C@H](O)CN1C[C@H]2CCCC[C@H]2C[C@H]1C(=O)NC(C)(C)C | 24.5 µM (active)
Cc1cc2nc3c(=O)[nH]c(=O)nc-3n(C[C@H](O)[C@H](O)[C@H](O)CO)c2cc1C | > 92 µM (inactive)
NC(=O)N/N=C/c1ccc([N+](=O)[O-])o1 | > 92 µM (inactive)
CC1(C)[C@@H]2CC[C@@]1(C)C(=O)C2 | > 92 µM (inactive)
Cc1cc(CC(=O)O)n(C)c1C(=O)c1ccc(Cl)cc1 | > 92 µM (inactive)
NCCNCCNCCNCCN | > 92 µM (inactive)
COc1ccccc1O | > 92 µM (inactive)

Assay: NFAT Signaling Pathway (AID 444; active = well fitted curve in either direction with a large enough effect, not every such curve was filed as active;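 note: carbachol stimulus at about its EC50 of 1 µM final; % is set by controls: 0 for no effect and ±100 for the full control effect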)
Settings: Jurkat NFAT-bla M1, carbachol, beta-lactamase ratio, 5 h; at 17.2 µM (top of the series)
Summary of the method: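 Jurkat cells carrying an NFAT-driven β-lactamase reporter and co-transfected muscarinic M1 receptor were treated with compound plus carbachol (1 uM final, an EC50 level) for 5 h at 37 °C. CCF4 loading followed for 1 h at RT; 460/530 nm ratio gave %activity.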

SMILES | activity change, negative = inhibition
NS(=O)(=O)c1cc2c(cc1C(F)(F)F)NC(Cc1ccccc1)NS2(=O)=O (stereo unspecified) | 0.596% (inactive)
CCCCOC(=O)c1ccc(O)cc1 | -15% (inactive)
Cc1cc2c(cc1S(N)(=O)=O)S(=O)(=O)CCC2 | 1.69% (inactive)
C[C@H](N)[C@H](O)c1cccc(O)c1 | -4.86% (inactive)
CN(C)CCC=C1c2ccccc2CCc2ccccc21 | -80% (active)
Nc1ncnc2c1ncn2[C@@H]1O[C@H](CO)[C@@H](O)[C@H]1O | -4.17% (inactive)
COC(=O)C1=C(C)NC(C)=C(C(=O)OC)C1c1ccccc1[N+](=O)[O-] | -7.96% (inactive)
Nc1ccc(S(=O)(=O)NC(=O)c2ccccc2)cc1 | 7.31% (inactive) and -26.1% (inactive)

— PubChem BioAssay (NCATS)
